# Results from PubChem BioAssay (EPA / NIEHS).
# Some compounds were tested as several samples or in several runs, with calls that do not always agree. Active and inactive are the calls of the source. The calls were made as follows: active = hit-call score of the fitted dose curve at least 0.9, where 1 is the maximum; inactive = score below 0.9.
# Assay: ATG_NRF2_ARE_CIS: Attagene CIS-FACTORIAL HepG2 Assay for human Nuclear Factor Erythroid 2 Related Factor 2 (NFR2) response to Antioxidant Response Elements (ARE) (AID 2282992)
# Details: HepG2 Attagene ARE/NRF2 reporter, transcription factor activity; actives raise or lower the signal
# Experimental: ATG_CIS is a cell-based, multiplexed-readout assay that uses HepG2, a human liver cell line, with measurements taken at 24 hours after chemical dosing in a 24-well plate.ATG_NRF2_ARE_CIS is one of 52 assay component(s) measured or calculated from the ATG_CIS assay. It is designed to make measurements of mRNA induction, a form of inducible reporter, as detected with fluorescence intensity signals by Reverse transcription polymerase chain reaction (RT-PCR) and Capillary electrophoresis technology.Data from the assay component ATG_NRF2_ARE_CIS was analyzed into 1 assay endpoint. This assay endpoint, ATG_NRF2_ARE_CIS, was analyzed with bidirectional fitting relative to DMSO as the negative control and baseline of activity. Using a type of inducible reporter, measures of mRNA for gain or loss-of-signal activity can be used to understand the reporter gene at the transcription factor-level as they relate to the gene NFE2L2. Furthermore, this assay endpoint can be referred to as a primary readout, because this assay has produced multiple assay endpoints where this one serves a reporter gene function. To generalize the intended target to other relatable targets, this assay endpoint is annotated to the dna binding intended target family, where the subfamily is basic leucine zipper.
# Human liver HepG2 cells are transiently transfected with multiple reporter transcription units (MRTUs) in 6-well plates using FuGene 6 reagent (Roche; 3 ml FuGene/1 mg DNA). The MRTU constructs are regulated by a cis-regulating element (promoter). […] A major difference between the CIS and TRANS system is that in CIS activities of endogenous TFs are measured, whereas the TRANS assay evaluates changes in activities of exogenous, chimeric NR-Gal4 proteins. […] At the end of 24 hour incubation, total RNA was isolated using TriZol reagent (Invitrogen). The isolated RNA is then reverse-transcribed using oligo(dT) primer and Mo-MLV reverse transcriptase (Invitrogen) with DNAse I (Ambion) treatment for 30 min. The one-tenth of the produced cDNA was amplified by PCR using Taq DNA polymerase (Invitrogen) and two reporter sequence-specific primers. The PCR products were fluorescently labeled by primer extension with 6-arboxyfluorescein (6-FAM) 5'-labeled reporter sequence-specific primer (2 min at 95 C, 20 s at 68 C and 10 min at 72 C) and these products were digested with 5U of HpaI (New England Biolabs) for 2h at 37 C. The fragments were purified using Qiaquick PCR columns (Qiagen), analyzed on an ABI 3130xL genetic analyzer (Applied Biosystems) with peak positions identified by using a set of X-rhodamine (ROX)-labeled MapMarker1000 molecular weight standards (BioVentures). The raw capillary electrophoresis data was processed using Attagraph software (Attagene).
Structure (SMILES),outcome,AC50
COc1ccccc1NC(=O)CC(C)=O,inactive,
CCCCOCC(C)OCC(C)O (stereo not given),inactive,
CC(O)CNCC(C)O (stereo not given),inactive,
C#C[C@]1(O)CC[C@H]2[C@@H]3CCc4cc(O)ccc4[C@H]3CC[C@@]21C,inactive,187 µM (active)
CC(C)(O)CCc1ccccc1,inactive,
CC1=CCC(C(C)(C)O)CC1 (stereo not given),inactive,
O=S1(=O)CC=CC1,inactive,
Brc1cc(Br)cc(Br)c1,inactive,
CC(=O)OCC=C(C)CCC=C(C)CCC=C(C)C,,49.5 µM (active)
Cc1cc(N)n(-c2ccccc2)n1,inactive,
CCCOC(=O)CC,inactive,
CC(C)Cc1ccc(C(C)C(=O)O)cc1 (stereo not given),inactive,
CCCCCC#CC(=O)OC,,23.9 µM (active)
CC1=CC[C@@H](C(C)(C)O)CC1,,40.6 µM (active)
CCCCOCCOCCOCCO,inactive,
C1=COCCC1,inactive,
CCC(C)C1CCCCC1=O (stereo not given),inactive,
CC(C)(C)c1ccc(S)cc1,,16.1 µM (active)
O=S(=O)(O)CCCN1CCOCC1,inactive,
CC(CO)c1ccccc1 (stereo not given),inactive,

Structure (SMILES),outcome,AC50
CC(C)N1C(=O)c2ccccc2C1=O,inactive,
CC(C)=CCCC(C)=CC(=O)O,inactive,
CC(C)(C)c1cccc(O)c1,inactive,
O=C(O)c1cc2ccccc2cc1O,inactive,
CCOC(=O)C(=O)OCC,inactive,
C=COCC1CCC(COC=C)CC1 (stereo not given),,179 µM (active)
[Cl][Dy]([Cl])[Cl],inactive,
NC(=O)NC(N)=O,inactive,
CC(=O)OC(C)(C)C,inactive,
[O-]/[N+](=N\O)c1ccccc1,,17.3 µM (active)
CC1=CC(O)CC(C)(C)C1 (stereo not given),inactive,
N=C1N=C(N)c2ccccc21,inactive,
NNC(=O)OCc1ccccc1,inactive,
CC(=O)CCc1ccc(O)cc1,inactive,
CC1COC(=O)O1 (stereo not given),inactive,
CC/C=C\CCOC(C)OCC (stereo not given),inactive,
CC(C)(O)C(=O)c1ccc(OCCO)cc1,inactive,
CCCCCCCCCCCCOCCOS(=O)(=O)O,inactive,
CCCCCc1cccc(=O)o1,,41.5 µM (active)
